ERa coact inh: ERα–SRC-1 coactivator interaction inhibitors, primary screen, biochemical, TR-FRET, ERα LBD, estradiol-bound | Estrogen receptor (Homo sapiens), P03372 | inhibition, % at 25.6 µM | 86,000 compounds, 1.7% hits | TR-FRET ER-alpha LBD / SRC-1 peptide; in the data active = inhibition above about 50%;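 note: 0% = receptor plus peptide control and 100% = peptide only without receptor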
Candida biofilm: clotrimazole potentiators killing Candida biofilms, primary screen, with clotrimazole, Alamar Blue. 85,000 compounds, 0.14% hits. C. albicans biofilm + clotrimazole. inhibition, % at 6 µM;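 active = inhibition above 20%; inactive = inhibition below 20%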;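 note: preformed 24 hr biofilms exposed to compound for 48 hr; 0% = biofilm without compound and 100% = blank killed by clotrimazole plus chlorhexidine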
ERb SRC1 inh: inhibitors of ERβ-SRC1 coactivator interaction, primary screen, biochemical, TR-FRET, ERβ LBD, SRC-1 peptide; Estrogen receptor beta (Homo sapiens), Q92731; TR-FRET ER-beta LBD / SRC1-Cy5 peptide binding; receptor agonist-loaded with 1 µM estradiol; inhibition, % at 25.6 µM; 86,000 compounds, 1.3% hits;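 active = compounds whose percent inhibition of the receptor-coactivator binding signal exceeds about 50% in the single-dose screen, limit read from the data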;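 note: 0% = receptor plus peptide wells without compound and 100% = peptide-only wells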
Target sequence (Q92731 whole entry, looked up, the tested form may be a part): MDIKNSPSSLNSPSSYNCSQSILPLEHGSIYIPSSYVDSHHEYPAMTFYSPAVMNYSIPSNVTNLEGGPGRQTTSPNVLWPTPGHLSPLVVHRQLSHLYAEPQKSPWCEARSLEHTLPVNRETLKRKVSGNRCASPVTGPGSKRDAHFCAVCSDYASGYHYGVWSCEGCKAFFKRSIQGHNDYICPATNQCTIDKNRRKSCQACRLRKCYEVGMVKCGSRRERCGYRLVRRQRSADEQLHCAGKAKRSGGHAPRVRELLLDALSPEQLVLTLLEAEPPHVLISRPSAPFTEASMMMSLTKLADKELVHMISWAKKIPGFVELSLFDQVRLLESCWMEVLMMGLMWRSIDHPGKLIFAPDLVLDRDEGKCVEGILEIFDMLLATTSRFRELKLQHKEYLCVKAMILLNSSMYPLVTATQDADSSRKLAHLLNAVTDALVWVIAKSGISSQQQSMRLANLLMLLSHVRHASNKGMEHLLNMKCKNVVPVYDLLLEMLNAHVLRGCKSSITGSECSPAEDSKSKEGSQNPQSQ
ERa SRC1 pot: enhancers of ERα–SRC-1 coactivator binding, primary screen, biochemical, TR-FRET, ERα LBD, low estradiol. TR-FRET ERalpha-LBD/SRC-Cy5 coactivator binding, 2 h; 100 = basal binding, no effect. coactivator binding (% of control), % at 25.6 µM. 86,000 compounds, 1.3% hits; in the data active = activity above about 200%;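 note: binding measured in presence of low estradiol as agonist stimulus; 0% = peptide alone without receptor and 100% = receptor with peptide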
Smad3 FoxH1 inh: Smad3/FoxH1 peptide binding inhibitors, primary screen, biochemical, TR-FRET. Mothers against decapentaplegic homolog 3 (Homo sapiens), P84022. TR-FRET Smad3/Dy647-FoxH1 peptide binding, europium anti-His. inhibition, % at 25 µM. 88,000 compounds, 0.29% hits;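 active = compounds that reduce the energy-transfer binding signal between the protein and its labelled peptide by more than half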;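 note: 0% = Smad3 plus labelled peptide maximal FRET and 100% = peptide-only background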
Active calls of the source: *; . = no result given; [ ] = remark or other dose. Hits are enriched below; roughly 3.8% of the tested compounds scored in any of these assays.

SMILES | ERa coact inh | Candida biofilm | ERb SRC1 inh | ERa SRC1 pot | Smad3 FoxH1 inh
COc1nc2cc(C)ccc2cc1-c1noc(-c2cccnc2)n1 | 50*[fluorescence artefact?] | 3 | 41 | 189 | 4
O=C(O)[C@@H]1[C@H](C(=O)NCc2ccncc2)[C@@H]2C=C[C@H]1O2 | . | . | . | . | 3
c1cc2c3c(cccc3c1)C(N1CCN(C3=Nc4cccc5cccc3c45)CC1)=N2 | 34 | 8 | 10 | 203*[fluorescence artefact?] | -5
O=[N+]([O-])c1ccccc1N=Nc1c(O)[nH]c2ccc(S(=O)(=O)O)cc12 | . | . | . | . | 63*
Cc1cccc(OCC(=O)Nc2nonc2NC(=O)COc2cccc(C)c2)c1 | 72*[fluorescence artefact?] | 5 | 52*[fluorescence artefact?] | 144 | 2
O=C(O)CC1(C(=O)O)CCCCC1 | . | . | . | . | -10
CN(C)Cc1ccc(-c2cc3onc(-c4ccccc4)c3c(=O)n2C)cc1 | . | . | . | . | -9
CCOC(=O)CSc1nc2cc(C)ccc2cc1C#N | 4 | -5 | 3 | 111 | 0
Cc1nnc2sc(-c3ccc(NC(=O)c4ccc(-c5ccc(Cl)cc5Cl)o4)cc3)nn12 | 70* | 4 | 49 | 110 | -185
Cc1cc(S(=O)(=O)N(Cc2ccccc2)Cc2ccc(N(C)C)cc2)ccc1-n1cnnn1 | 14 | 4 | 14 | 211* | -1
Oc1ccc(Cl)cc1C=Nc1cnc2ccccc2c1 | . | . | . | . | 5
COc1ccc(-n2nc(C(=O)NCc3ccco3)c3c4ccccc4n(C)c3c2=O)cc1 | 4 | 3 | 2 | 329*[fluorescence artefact?] | 5
Nc1c(C(=O)Nc2ccccc2)sc2nc(-c3ccco3)ccc12 | 69*[fluorescence artefact?] | 10 | 58*[fluorescence artefact?] | 125 | 10
Fc1ccccc1CSc1ncnc2c1oc1ccccc12 | 28 | 9 | 31 | 213*[fluorescence artefact?] | 4
CN(C)CCCNc1ncnc2nc[nH]c12 | . | . | . | . | 9
COc1ccc(N2CCn3c2nc2c3c(=O)n(CCCc3ccccc3)c(=O)n2C)c(OC)c1 | 5 | 0 | -5 | 85 | -2
Cc1cc(C)n(C(=O)CNC(=O)COc2ccccc2)n1 | -4 | 5 | 4 | 142 | 0
O=C(Nc1cc2nn(-c3ccccc3)nc2cc1Cl)c1ccco1 | 62*[fluorescence artefact?] | -4 | 30 | 100 | -6
O=C(/C=C1\NC2(CCCC2)Cc2ccccc21)N1CCOCC1 | -2 | 3 | 83*[fluorescence artefact?] | 98 | 34
COc1cc(C(=O)Nc2nnc(-c3sccc3C)s2)cc(OC)c1OC | 32 | 5 | 31 | 476* | -276
Cn1c(=O)c2c(ncn2CCCc2ccccc2)n(C)c1=O | -20 | 3 | -17 | 222* | -8
C=C(C)C1Cc2c(C)nn(-c3cc(C)c4ccccc4n3)c2C1 (centres undefined) | -6 | 5 | -7 | 104 | 4
Cc1c(C(=O)Nc2ccncc2)sc2nc(-c3ccc(F)cc3)cn12 | -6 | 32* | 7 | 367*[fluorescence artefact?] | 5
O=C(O)CCSCc1ccccc1 | . | . | . | . | -4
Cc1ccc(-n2ncc3c(=O)[nH]c(SCC(=O)N4CCN(c5ccccc5)CC4)nc32)cc1 | 21 | 7 | 53*[fluorescence artefact?] | 151 | -3
SMILES | ERa coact inh | Candida biofilm | ERb SRC1 inh | ERa SRC1 pot | Smad3 FoxH1 inh
O=C(O)c1ccccc1C(=O)N1CCN(c2cccc(Cl)c2)CC1 | -4 | 6 | -6 | 120 | -4
COc1ccc2[nH]c(=O)c(-c3noc(-c4ccccc4)n3)cc2c1 | 69*[fluorescence artefact?] | -3 | 61*[fluorescence artefact?] | 188 | 11
Cc1csc2ncc(C(=O)Nc3ccccc3Cl)c(=O)n12 | 58*[fluorescence artefact?] | 4 | 65*[fluorescence artefact?] | 239*[fluorescence artefact?] | 23
NC(=[SH+])[N-]/N=C/c1ccccn1.O=S(=O)(O)O.[Fe] | . | . | . | . | 50
CCCCOc1ccc(-c2nnc(-c3ccncc3)o2)cc1 | 4 | 4 | 2 | 114 | 9
CN(C)CCn1c(CO)nc2c1c(=O)n(C)c(=O)n2C | . | . | . | . | 8
COc1ccccc1NC(=O)NC(=O)N(C(C)C)S(C)(=O)=O | 1 | 5 | -9 | 94 | 5
COc1cccc(N2CCN(c3ncccn3)CC2)c1 | -2 | 2 | -2 | 338*[fluorescence artefact?] | -10
O=C(O)CN(CCN(CC(=O)O)CC(=O)O)CC(=O)O.[Cu+2] | . | . | . | . | 23
CCOC(=O)c1ccc(N2C(=O)c3n[nH]c(C)c3C2c2ccc(OC)cc2)cc1 (centres undefined) | 99*[fluorescence artefact?] | 6 | -7 | 110 | 8
O=C1c2ccccc2-c2ccc(N=[N+]([O-])c3ccc4c(c3)C(=O)c3ccccc3-4)cc21 | . | . | . | . | 3
Cc1ccc(-c2csc(NC(=O)c3ccno3)n2)cc1 | 73* | 4 | 75* | 29 | 3
CCOC(=O)C(C)n1cnc2sc3c(c2c1=O)CCC3 (centres undefined) | 17 | 4 | 41 | 108 | 21
Cn1c(SCC(=O)Nc2nccs2)nnc1-c1ccc(S(=O)(=O)N2CCCC2)cc1 | 11 | 7 | 5 | 41 | 1
CCCCn1c(SCC(=O)Nc2cc(NC(=O)c3ccco3)ccc2C)nc2ccccc2c1=O | 75*[fluorescence artefact?] | 2 | 58*[fluorescence artefact?] | 122 | -12
NS(=O)(=O)c1ccc(NC(=O)Nc2ccccc2F)cc1 | . | . | . | . | 4
CCC(CC)n1[nH]c(=O)c2c(C)cc(C)nc21 | -2 | 1 | 2 | 116 | -5
CC(=O)O[C@]1(C)N=NC2(CCCCC2)O1 | . | . | . | . | -7
O=C(O)CC[C@@H](C(=O)O)N1C(=O)[C@@H]2[C@@H]3CC[C@@H](C3)[C@@H]2C1=O | . | . | . | . | -1
CC1=CC(c2ccc(Cl)cc2)n2nc(NC(=O)c3ccccc3)nc2N1 (centres undefined) | 4 | -2 | 1 | 92 | -5
Cc1nc2ccccc2nc1-c1ccc(N=[N+]([O-])c2ccc(-c3nc4ccccc4nc3C)cc2)cc1 | . | . | . | . | 16
O=C(O)c1c2c(c(O)c3c1CN(C1CCCCC1)CO3)OCN(C1CCCCC1)C2 | . | . | . | . | 62*
CC(C)N(C(=O)c1ccc2nc3c4ccccc4c4ccccc4c3nc2c1)C(C)C | -6 | 5 | -8 | 100 | 2
CCN1C(=O)C(C(=O)Nc2ccc(OC)cc2)C2CC1(C)Oc1ccccc12 (centres undefined) | -12 | 10 | 3 | 114 | 6
CCCOC(=O)c1ccc(NC(=O)c2cn(CC)c3nc(C)ccc3c2=O)cc1 | 48 | 6 | 44 | 275*[fluorescence artefact?] | 61*[fluorescence artefact?]
SMILES | ERa coact inh | Candida biofilm | ERb SRC1 inh | ERa SRC1 pot | Smad3 FoxH1 inh
Brc1cc(Br)c2nc(-c3cccs3)ccc2c1 | 0 | 4 | -5 | 241*[fluorescence artefact?] | 9
O=C(CSC1=NCCN1)c1ccccc1 | . | . | . | . | 13
CCCCN1C(=O)NC2NC(=O)NC21 (centres undefined) | 5 | 6 | -5 | 97 | 6
C1CCC(c2nn3c(-c4n[nH]c5c4CCC5)nnc3s2)CC1 | 75* | -3 | 61* | 20 | 12
O=C(CSc1nnc(-c2cccs2)n1-c1ccccc1)N1CCCc2ccccc21 | 16 | 1 | -43 | 889*[fluorescence artefact?] | -5
CCn1c(SC(C)C(=O)O)nc2sc3c(c2c1=O)CCC3 (centres undefined) | 93*[fluorescence artefact?] | 2 | 92*[fluorescence artefact?] | 3 | 13

Screening data from PubChem.
